L3MBTL1 block: inhibitors of human L3MBTL1; Q9Y468; AlphaScreen L3MBTL1–H3K9me1 peptide binding; Potency, µM (top dose mostly 57.1 µM), for inactives: at the highest dose activity, negative = inhibition, actives largely listed as inhibitors; actives 0.66% (n = 230,000); AID 485360; further: on the % scale 0 is the no-effect control and ±100 the full control effect; nearly all actives have a fitted effect of over 60% in size
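AlphaScreen assay: L3MBTL1 (50 nM final) was preincubated 30 min at room temperature with biotinylated H3(1-15)K9me1 peptide (75 nM final), then 30 min with library compounds; streptavidin donor and nickel chelate acceptor beads (10 ug/mL final) added, 30 min dark.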
HP1b binding inh: inhibitors of HP1-beta chromodomain binding to methylated histone tails; P83916; AlphaScreen HP1-beta / biotin-H3K9me3 peptide binding; Potency, µM (doses to about 114 µM), for inactives: at the highest dose activity change, negative = inhibition, usual class: inhibitors; actives 0.56% (n = 390,000); further: nearly all actives have a fitted effect of over 70% in size
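HP1-beta protein (50 nM final) preincubated 30 min at room temperature with biotinylated H3(1-18)K9me3 peptide (50 nM) in PBS pH 7.4, 0.01% Tween-20, then compound added for 30 min. AlphaScreen streptavidin donor/nickel chelate acceptor beads (10 ug/mL final), 30 min dark, luminescence read.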
BAZ2B inh: BAZ2B (human) inhibition | Q9UIF8 | AlphaScreen BAZ2B-H3K14Ac peptide displacement | Potency, µM (highest dose often 114 µM), for inactives: at the top dose activity change, negative = inhibition, usual class: inhibitors | actives 4.4% (n = 360,000) | AID 504333; further: on the % scale 0 is the no-effect control and ±100 the full control effect; nearly all actives have a fitted effect of over 60% in size
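Inhibition is scored as reduced AlphaScreen emission. The BAZ2B/b-H3(5-23)K14Ac complex (50 nM each) in PBS pH 7.4, 0.01% Tween-20 meets compound (up to 110 uM) for 30 min at RT before bead addition.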
G9a inh: inhibitors of human histone lysine methyltransferase G9a. G9a H3K9 monomethylation, AlphaScreen, 2 h. Potency, µM (titrated, usually from 102 µM), for inactives: at the highest dose activity, negative = inhibition, usual class: inhibitors. actives 8.8% (n = 350,000). Q96KQ7. AID 504332; further: on the % scale 0 is the no-effect control and ±100 the full control effect; nearly all actives have a fitted effect of over 75% in size
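Chemiluminescent proximity detection of H3K9 monomethylation, read after 10 min bead incubation in the dark. Reaction: 20 nM G9a, 500 nM biotin-H3K9 peptide, 20 uM SAM cofactor, 2 h, room temperature, following 15 min enzyme-compound preincubation.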
JMJD2A Tudor: JMJD2A Tudor domain (human) inhibition; O75164; AID 504339; Potency, µM (top dose mostly 114 µM), without a hit: at the highest dose activity change, negative = inhibition, actives largely listed as inhibitors; AlphaScreen JMJD2A-Tudor / H3K4me3 peptide binding; actives 4.4% (n = 390,000); further: on the % scale 0 is the no-effect control and ±100 the full control effect; nearly all actives have a fitted effect of over 50% in size
Sfp inh: inhibitors of Bacillus subtilis Sfp phosphopantetheinyl transferase. AID 1490. Potency, µM, for inactives: largest response in the series, negative = inhibition, most hits filed as inhibitors. Q9F4F7. actives 3.5% (n = 310,000). Biochemical Sfp PPTase activity, qHTS;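 further: the enzyme is Sfp with the accession as filed and its product quenches rhodamine fluorescence; 0% = enzyme reaction without inhibitor and -100% = no enzyme wells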
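Sfp 15 nM + cpd, 15 min RT; start w/ rhodamine-CoA 5 uM, BHQ-2-YbbR 12.5 uM (final); 50 mM Hepes pH 7.6, 10 mM MgCl2, 0.01% NP-40, 0.01% BSA; read 525/598 nm at 0 and 30 min.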
Numbers without * were called inactive; [ ] = dose if it differs, or a comment. Only some compounds are listed: those with a hit (about 12% of all), similar ones and a draw of the others. The call rests on the fitted dose curve; in most records, active means well fitted curve in the direction sought with a large enough effect; inconclusive means small, poorly fitted or top-dose-only effect, or another doubt; inactive means no such curve, though single readings can be large; an effect the other way counts as inactive or inconclusive. Potency means the concentration at half of the fitted maximal effect.

Screening Cc1ccc2c(=O)c(C(=O)c3ccc(Cl)cc3)cn(CC(=O)Nc3ccc4c(c3)OCCO4)c2n1 returned HP1b binding inh 19.5%, BAZ2B inh 9.2%[57.1 µM], G9a inh -20.6%[59 µM] and JMJD2A Tudor -5.8%.
For COc1ccc(Cn2c3nc4ccccc4nc3c3c(=O)n(Cc4ccco4)c(C)nc32)cc1 the results were BAZ2B inh 50.1µM*, G9a inh inconclusive and Sfp inh 7.94µM*.
For Cc1c(C)n(CCC(=O)O)c2ccccc12 the results were L3MBTL1 block -16.1%, HP1b binding inh 24.0%, BAZ2B inh -35.3%, G9a inh -28.4%, JMJD2A Tudor -13.2% and Sfp inh 8.6%.
For COc1cccc2sc(NC(=O)c3ccc(S(=O)(=O)N4CCC(C)CC4)cc3)nc12 the results were HP1b binding inh 20.2%[57 µM], BAZ2B inh inconclusive, G9a inh 3.1%[59 µM] and JMJD2A Tudor -12.0%.
`Cc1cc(C)c2nc(NNC(=O)c3cc(=O)c4ccccc4o3)sc2c1` gave L3MBTL1 block -2.0%, HP1b binding inh inconclusive, BAZ2B inh 31.6µM*, G9a inh 8.91µM*, JMJD2A Tudor 56.2µM* and Sfp inh 17.8µM*.
COc1ccc(OC)c(C2Nc3c(Cl)ccc(C(=O)O)c3C3C=CCC32)c1 (configuration not stated) was read as L3MBTL1 block -13.9%, HP1b binding inh inconclusive, BAZ2B inh -26.3%, G9a inh 20µM*, JMJD2A Tudor inconclusive and Sfp inh 22.4µM*.
Cc1ccc(NC(=O)CN(C)C2CCCCC2)cc1Br was read as L3MBTL1 block 25.1%, HP1b binding inh inconclusive, BAZ2B inh 50.1µM*, G9a inh 25.3%[0.501 µM], JMJD2A Tudor 17.8µM* and Sfp inh 56.2µM*.
Screening COc1ccc(N2C(=O)CC(N3CCN(c4cccc(Cl)c4)CC3)C2=O)cc1 (configuration not stated) returned L3MBTL1 block -1.2%, HP1b binding inh 28.9%, BAZ2B inh 4.3%, G9a inh 14.2%, JMJD2A Tudor -6.9% and Sfp inh 5.0%.
For O=C(CSc1ncn(-c2ccccc2)n1)Nc1ccc2c(c1)OCO2 the results were L3MBTL1 block -0.4%, HP1b binding inh 12.1%, BAZ2B inh -1.0%, G9a inh inconclusive, JMJD2A Tudor 89.1µM* and Sfp inh -9.7%.
`CCn1c(=S)[nH]c2cc(S(=O)(=O)N3CCCCC3)ccc21` gave HP1b binding inh -22.0%, BAZ2B inh 3.8%, G9a inh inconclusive, JMJD2A Tudor 79.4µM* and Sfp inh -17.8%.
CCN(CC(=O)Nc1ccc(NC(C)=O)cc1)C(=O)/C=C/c1cn(-c2ccccc2)nc1-c1cccs1 was read as L3MBTL1 block -11.9%, HP1b binding inh 16.7%, BAZ2B inh -8.9%, G9a inh 31.6µM* and JMJD2A Tudor -29.1%.
For CCC(=O)c1ccc(OCC(=O)N2CCc3cc(OC)c(OC)cc3C2)cc1 the results were L3MBTL1 block -4.1%, HP1b binding inh 39.6%, BAZ2B inh 9.4%, G9a inh -34.7%[12.7 µM], JMJD2A Tudor -14.2% and Sfp inh 12.8%.
`COC(=O)/C=C1/S/C(=N/NC(=O)c2ccc(OC)cc2)NC1=O` gave HP1b binding inh 27.6%, BAZ2B inh -8.2%[57.1 µM], G9a inh 39.1%, JMJD2A Tudor -25.6% and Sfp inh 2.3%.
For NCCn1c(-c2ccccc2)cc(C(=O)O)c1-c1ccccc1F the results were L3MBTL1 block -4.4%, HP1b binding inh 23.7%, BAZ2B inh inconclusive, G9a inh 50.1µM*, JMJD2A Tudor -28.6% and Sfp inh -6.9%.
Screening Cc1ccc(NC(=O)CN(C)C(=O)COC(=O)CCS(=O)(=O)c2ccc(C)cc2)cc1 returned HP1b binding inh 9.9%, BAZ2B inh -3.9%, G9a inh 12.1%, JMJD2A Tudor -7.6% and Sfp inh 11.5%.
`CCOCCCNC(=O)/C(C#N)=C/c1ccc(Cl)c([N+](=O)[O-])c1` gave L3MBTL1 block 14.7%, HP1b binding inh inconclusive, BAZ2B inh -22.3%, G9a inh inconclusive, JMJD2A Tudor -2.1% and Sfp inh 5.8%.
`Cc1cc(/C=C2/C(=O)NN(c3ccccc3)C2=O)c(C)n1-c1cccc(O)c1` gave L3MBTL1 block inconclusive, HP1b binding inh -6.1%, BAZ2B inh inconclusive, G9a inh 22.4µM*, JMJD2A Tudor -31.9% and Sfp inh -18.8%.
CCCCN(CCCC)C(=O)c1cc2c(=O)n3ccccc3nc2s1 was read as HP1b binding inh 174.8%, BAZ2B inh 102.7%, G9a inh 72.4%[59 µM] and JMJD2A Tudor 100.3%.
For Cc1cc(O)c(C(C)C)cc1Cl the results were G9a inh -0.2%[59 µM] and Sfp inh -0.6%.
Screening CCCc1ccc(S(=O)(=O)N2CCC(c3nnc(-c4cccc(C)c4)o3)CC2)cc1 returned HP1b binding inh 27.2%, BAZ2B inh -1.9%, G9a inh 8.91µM* and JMJD2A Tudor -16.2%.
`O=C1C=CC2=C3c4cc(O)c(O)cc4CC3(O)COC2=C1O` (configuration not stated) gave HP1b binding inh inconclusive, JMJD2A Tudor 3.16µM* and Sfp inh 14.1µM*.
`COC(=O)c1ccccc1NC(=O)Cn1c(=O)n(Cc2ccc(C(=O)NCc3ccc4c(c3)OCO4)cc2)c(=O)c2ccccc21` gave HP1b binding inh 38.4%, BAZ2B inh 3.9%, G9a inh 0.4%[59 µM] and JMJD2A Tudor -11.3%.
Screening CC(C)(C)c1nnc(N/N=C/c2ccccc2)n(N)c1=O returned L3MBTL1 block 0.4%, HP1b binding inh 21.1%, BAZ2B inh 5.5%, G9a inh -3.1%[59 µM], JMJD2A Tudor -23.6% and Sfp inh 79.4µM*.
For N#CCCn1cc(/C=C2\NC(=S)N(c3ccccc3)C2=O)c(-c2ccc(-c3ccccc3)cc2)n1 the results were L3MBTL1 block -13.7%, HP1b binding inh 18.2%, BAZ2B inh -18.0%, G9a inh 14.2%[59 µM], JMJD2A Tudor -25.1% and Sfp inh 24.5%.
Screening O=C(N=C1SC2CS(=O)(=O)CC2N1c1ccc(F)c(Cl)c1)C1CCCO1 (configuration not stated) returned HP1b binding inh 48.1%, BAZ2B inh -10.3%, G9a inh -11.3%, JMJD2A Tudor 5.3% and Sfp inh 13.1%.
Screening CCOc1ccccc1-c1ccc(C(=O)O)o1 returned G9a inh 0.8%[135 µM] and Sfp inh -1.9%.

Bioassay records (PubChem)
